The campaign covered roughly 280,000 compounds. About 180 (0.064%) were called active. Calls come from the whole dose curve; as a rule, active = well fitted inhibition curve with a large enough effect; inconclusive = small, poorly fitted or top-dose-only effect, or effect the other way; inactive = flat fitted curve, though single readings scatter. Many of the other results were omitted from the sample, so actives are more common in it than they were.
Target: Thyroid hormone receptor beta (Homo sapiens) (UniProt P10828)
Experiment: qHTS for Inhibitors of the Interaction of Thyroid Hormone Receptor and Steroid Receptor Coregulator 2;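 note: plate controls were bound peptide for no effect and peptide without receptor for full effect; nearly all actives have a fitted effect of over 50% in size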
Details: TRbeta-SRC2 peptide binding, fluorescence polarization, receptor liganded with 1 µM T3; series mostly up to 106 µM; activity change, negative = inhibition: at the top concentration
In short: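 Decrease in fluorescence polarization of 20 nM Texas Red SRC2 coactivator peptide flagged inhibition of its binding to 0.6 uM TRb LBD; 1 uM T3 included, incubation 5 hr, ex 555/em 632 nm.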

Sequence of Thyroid hormone receptor beta (Homo sapiens) (P10828 whole entry, looked up): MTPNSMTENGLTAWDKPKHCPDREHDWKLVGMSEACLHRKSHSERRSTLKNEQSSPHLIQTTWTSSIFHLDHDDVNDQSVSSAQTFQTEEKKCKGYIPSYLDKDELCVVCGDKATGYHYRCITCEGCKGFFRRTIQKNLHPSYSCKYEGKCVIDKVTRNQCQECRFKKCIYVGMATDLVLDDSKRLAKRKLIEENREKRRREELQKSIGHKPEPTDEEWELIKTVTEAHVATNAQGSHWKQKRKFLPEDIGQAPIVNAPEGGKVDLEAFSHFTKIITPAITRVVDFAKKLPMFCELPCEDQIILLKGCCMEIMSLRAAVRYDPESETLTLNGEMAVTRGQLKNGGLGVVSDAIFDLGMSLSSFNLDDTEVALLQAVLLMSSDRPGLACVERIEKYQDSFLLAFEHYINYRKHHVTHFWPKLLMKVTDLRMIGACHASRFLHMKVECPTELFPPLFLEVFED

Activity change, negative = inhibition, inactive:
CCn1c(C)c(C)c2cc(C(=O)NCCc3cc(OC)ccc3OC)ccc21 -5.66%
CC(=O)c1ccc(NC(=O)CSc2nc(-c3ccccc3F)nc3c2c(=O)n(C)c(=O)n3C)cc1 -4.48%
CCN(CC)c1ccc(NS(=O)(=O)c2cc(-c3cc(C)no3)ccc2C)c(C)c1 7.58%
CC(C)CCCCCOC(=O)CS 3.95% [at 201 µM]
O=C(CSc1nc2nccnc2c(=O)n1CCc1c[nH]c2ccccc12)Nc1ccccc1F -1.34%
CCNS(=O)(=O)c1cc(-c2nnc(Nc3cccc(C(F)(F)F)c3)c3ccccc23)ccc1C 8.87%
CCOc1ccccc1N(CC)C(=O)c1cc2ccc3cccnc3c2[nH]1 -10.7%
O=C(CCOc1ccccc1)N(Cc1cccnc1)c1nc2ccc(Cl)cc2s1 -8.93%
CCN(CC)CCNc1ncnc2c1cnn2-c1cc(Cl)ccc1C 8.58%
COc1ccc(-c2cccc(NS(=O)(=O)c3cc(C)c(OC)c(C)c3C)c2)nn1 -3.96%
Cc1ccc(CN2CCc3nc(N4CCN(C)CC4)ncc3C2)cc1 -3.16%
Clc1ccc(CSc2nncn3c2cc2occc23)cc1 3.3%
Cc1ccccc1CNC(=O)CCCn1nc(C)c2sc3ccccc3c2c1=O -0.387%
O=C(Nc1c(C(=O)N2CCN(c3ccc(F)cc3)CC2)oc2ccccc12)c1ccco1 5.17%
Cc1ccc2nc(-c3ccc(O)cc3)c(Nc3ccc4c(c3)OCO4)n2c1 -5.88%
CCOc1ccc(S(=O)(=O)Nc2ccc3oc4c(c3c2)CC(C)CC4)cc1 (stereo not drawn) 6.9%
Cc1cccc(NC(c2cccc(F)c2)c2ccc3ccc(C)nc3c2O)n1 (stereo not drawn) 0.0507%
CCN(CC)S(=O)(=O)c1nnc(NC(=O)COc2ccccc2Cl)s1 6.08%
Cn1nc(-c2ccccc2)c(-c2ccccc2)c(C(=O)Nc2ccc(S(N)(=O)=O)cc2)c1=O -7.69%
Cc1nc2nc(NCc3cccc(Br)c3)[nH]n2c(=O)c1Cc1ccccc1 -7.16%
CCOC(=O)c1oc2ccc(S(=O)(=O)n3nc(-c4ccccc4OC)cc3N)cc2c1C -12.1%
Cc1ccc(Nc2c(-c3ccc(N(C)C)cc3)nc3nc[nH]n23)cc1 2.09%
CCOC(=O)C1CCCN(C(=O)Cn2ncc3c(C)n(Cc4ccc(F)cc4)c(C)c3c2=O)C1 (stereo not drawn) -3.95%
Cc1ccccc1OCc1ccc(-c2nc(C#N)c(N3CCCCC3)o2)o1 0.495%
OCCC(F)(F)C(F)(F)C(F)(F)C(F)(F)C(F)(F)C(F)(F)C(F)(F)C(F)(F)F 1.78% [at 201 µM]
O=C1CSC2(C(=O)N(Cc3ccccc3)c3ccccc32)N1c1cccc(F)c1 (stereo not drawn) 3.71%
CCOCCCNC(=O)c1c(NC(=O)Cc2coc3ccc(C)cc23)sc2c1CCC2 -6.01% [at 53 µM]
CCOC(=O)c1ccc(NC(=O)c2c(NCc3cccs3)sc3c2CCCC3)cc1 2.18%
CSc1ccc(CCNC(=O)c2cc(C)nc3c2c(C)nn3-c2cccc(F)c2)cc1 6.29%
O=C(CSc1nccn1-c1ccc(F)cc1)Nc1cccc2ccccc12 -1.67%
Cc1cc(C)c(NC(=O)CN2C(=O)c3cccnc3Oc3ccc(Cl)cc32)c(C)c1 0.211%
CCOc1ccc2oc(=O)cc(CN3CCN(C(=O)c4ccc(F)cc4)CC3)c2c1 -8.37%
Cc1ccc2onc(CC(=O)N3CCN(c4ccc(Cl)cc4)CC3)c2c1 -4.05%
O=C(Nc1cccc(-c2nc3ccccc3o2)c1)c1cccc(Br)c1 5.75%
Cc1c(C)n(Cc2ccc(Cl)cc2)c2ccc(C(=O)NCCc3ccc(S(N)(=O)=O)cc3)cc12 -3.01%
Cc1ccc(NC2=C(c3ccc(C(F)(F)F)cc3)C(=O)c3ccccc32)cc1F 10.8%
COc1ccc(CNC(=O)c2ccc(NC(=O)N3CC4CCCN4c4ccccc43)cc2)cc1 (stereo not drawn) -4.18%
CCOc1cccc(NC(=O)CSc2ncc(-c3ccc(Cl)cc3)[nH]2)c1 8.96%
COc1ccc(C2=NC(c3ccncc3)=Nc3ccc(Br)cc3N2)cc1 -4.88%
COc1cc(NC(=O)c2noc3c2CSc2ccccc2-3)cc(OC)c1OC 3.67%
Cc1ccc(-c2nc3ccccn3c2Nc2c(C)cccc2C)o1 2.13%
O=C(c1cnn(-c2ccc(F)cc2)c1-n1cccc1)N1CCN(c2ccc(F)cc2)CC1 -0.53%
O=C(c1ccc2c(c1)N(Cc1ccccc1)C(=O)c1ccccc1S2(=O)=O)N1CCC(Cc2ccccc2)CC1 -1.29%
Cc1cccc(N2CCN(C(=O)CCn3c(=O)c4cccn4c4cccnc43)CC2C)c1 (stereo not drawn) 4.81%
COc1cccc(-n2cc(C(=O)NCc3cccc(Cl)c3)c3ccccc3c2=O)c1 5.09%
C[Si](C)(C)N[Si](C)(C)C 2.92% [at 201 µM]
CC(C)c1ccc(C2CC(=O)N3CN(C4CCCCC4)CSC3=C2C#N)cc1 (stereo not drawn) -3.24%
Cc1cccc(OCCSc2nc3ccccc3n2CC(=O)N2CCCCC2)c1C -1.35%
CC(C)c1ccc(S(=O)(=O)Nc2ccc(O)c(Sc3nc4ccccc4s3)c2)cc1 5.12%
CCCn1c2ccccc2c2cnn(CC(=O)NCC3CCN(Cc4ccc(C)cc4)CC3)c(=O)c21 0.484%
CCOC(=O)c1ccc(N2C(=O)c3n[nH]c(-c4ccco4)c3C2c2ccc(O)cc2)cc1 (stereo not drawn) -1.97%
CN(CC(=O)Nc1ccccc1F)S(=O)(=O)c1ccc2c(c1)c(=O)n(C)c(=O)n2C 2.82%
Cc1cc(C)cc(NC(=O)CSc2oc(-c3ccccc3)nc2S(=O)(=O)c2ccc(Cl)cc2)c1 3.51%
Cc1cc(C)cc(Nc2ncnc3onc(-c4ccc(F)cc4)c23)c1 3.63%
Cc1cccc(N2CCN(C3=C(c4ccccc4)C(=O)c4ccccc43)CC2)c1C -3.14%
CCC(C(=O)Nc1cc(OC)ccc1OC)n1c(=O)c(C(F)(F)F)nc2ccccc21 (stereo not drawn) -2.12%
O=C(/C=C/Nc1ccccc1OC(F)(F)F)C(F)(F)F 5.17%
Cc1nc2nc(SCC(=O)N(Cc3ccccc3)C(C)C)nn2c(C)c1Cc1ccccc1Cl 6.02%

Reference: PubChem BioAssay AID1469 (National Center for Advancing Translational Sciences (NCATS), 2008)
